Laboratory results as given in PubChem BioAssay AID1159580 (chemical genetic matrix, 2015).
Screen size: about 5,500 compounds; about 2,000 (36%) were called active. Another 18% or so got no clear call; they are omitted. No stated cut-off is given here; in the data, active means normalized growth mostly below about 0.91 (no sharp cut-off); inconclusive means no clear call, values can overlap the other calls; inactive means mostly above about 0.92. This is one part of the list.

Experiment: chemical genetic growth profiling, strain panel (AID 1159580);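 further: tested at 20 µM; growth read once vehicle control cultures reached saturation at 30 °C; 1 = growth at the plate median or of vehicle wells; lower values mean less growth of the strain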
Conditions: growth OD

Measured: normalized growth

CCCCCN=C(N)N/N=C\c1c[nH]c2ccc(OC)cc12
inactive: S. cerevisiae deletion strains, locus YJR043C, strain POL32, active compounds read low 0.989 | S. cerevisiae deletion strains, locus YJR075W, strain HOC1, active compounds read low 0.996 | S. cerevisiae deletion strains, locus YKL009W, strain mrt4, active compounds read low 0.974 | S. cerevisiae deletion strains, locus YKL068W, active compounds read low 0.993 | S. cerevisiae deletion strains, locus YKL085W, strain MDH1 (second series), active compounds read low 0.956 | S. cerevisiae deletion strains, locus YKL085W, strain MDH1, active compounds read low 0.956 | S. cerevisiae deletion strains, locus YKL160W, strain elf1, active compounds read low 1.01 | S. cerevisiae deletion strains, locus YKL190W, strain CNB1, active compounds read low 1.01 | S. cerevisiae deletion strains, locus YKR001C, strain vps1, active compounds read low 1.03 | S. cerevisiae deletion strains, locus YKR026C, strain gcn3, active compounds read low 1.01 | S. cerevisiae deletion strains, locus YKR091W, strain srl3, active compounds read low 0.992 | S. cerevisiae deletion strains, locus YLL001W, strain dnm1, active compounds read low 1.01 | S. cerevisiae deletion strains, locus YLL026W, active compounds read low 1.01 | S. cerevisiae deletion strains, locus YLL041C, strain sdh2, active compounds read low 1 | S. cerevisiae deletion strains, locus YLR027C, strain aat2, active compounds read low 1 | S. cerevisiae deletion strains, locus YLR039C, strain RIC1, active compounds read low 1.08 | S. cerevisiae deletion strains, locus YLR058C, strain SHM2, active compounds read low 0.99 | S. cerevisiae deletion strains, locus YLR102C, strain apc9, active compounds read low 1.02 | S. cerevisiae deletion strains, locus YLR221C, strain rsa3, active compounds read low 0.986 | S. cerevisiae deletion strains, locus YLR258W, strain gsy2, active compounds read low 0.995 | S. cerevisiae deletion strains, locus YLR262C, strain YPT6 (second series), active compounds read low 1.04 | S. cerevisiae deletion strains, locus YLR262C, strain YPT6, active compounds read low 1.01 | S. cerevisiae deletion strains, locus YLR268W, strain sec22, active compounds read low 0.998 | S. cerevisiae deletion strains, locus YLR320W, strain mms22, active compounds read low 0.98 | S. cerevisiae deletion strains, locus YLR330W, strain CHS5, active compounds read low 1.01 | S. cerevisiae deletion strains, locus YLR342W, strain FKS1 (second series), active compounds read low 0.989 | S. cerevisiae deletion strains, locus YLR342W, strain FKS1, active compounds read low 1.01 | S. cerevisiae deletion strains, locus YLR357W, strain rsc2, active compounds read low 0.975 | S. cerevisiae deletion strains, locus YLR370C, strain arc18, active compounds read low 1 | S. cerevisiae deletion strains, locus YLR371W, strain rom2, active compounds read low 1.03 | S. cerevisiae deletion strains, locus YLR384C, strain iki3, active compounds read low 1.02 | S. cerevisiae deletion strains, locus YLR418C, strain cdc73, active compounds read low 0.993 | S. cerevisiae deletion strains, locus YML016C, strain PPZ1, active compounds read low 1 | S. cerevisiae deletion strains, locus YML032C, strain rad52, active compounds read low 1.02 | S. cerevisiae deletion strains, locus YML120C, strain ndi1, active compounds read low 1.01 | S. cerevisiae deletion strains, locus YML124C, strain tub3, active compounds read low 1.02 | S. cerevisiae deletion strains, locus YMR058W, strain fet3, active compounds read low 1.01 | S. cerevisiae deletion strains, locus YMR078C, strain ctf18, active compounds read low 1.03 | S. cerevisiae deletion strains, locus YMR125W, strain sto1, active compounds read low 0.979 | S. cerevisiae deletion strains, locus YMR129W, active compounds read low 1.01 | S. cerevisiae deletion strains, locus YMR205C, strain PFK2, active compounds read low 0.994 | S. cerevisiae deletion strains, locus YMR223W, strain ubp8, active compounds read low 1.01 | S. cerevisiae deletion strains, locus YMR231W, strain pep5, active compounds read low 1.02 | S. cerevisiae deletion strains, locus YMR263W, strain SAP30, active compounds read low 1.01 | S. cerevisiae deletion strains, locus YMR307W, strain GAS1, active compounds read low 0.973 | S. cerevisiae deletion strains, locus YNL067W, strain RPL9B, active compounds read low 0.998 | S. cerevisiae deletion strains, locus YNL071W, strain lat1, active compounds read low 1 | S. cerevisiae deletion strains, locus YNL128W, strain TEP1, active compounds read low 0.995 | S. cerevisiae deletion strains, locus YNL153C, strain GIM3, active compounds read low 1 | S. cerevisiae deletion strains, locus YNL209W, strain ssb2, active compounds read low 1 | S. cerevisiae deletion strains, locus YNL233W, strain BNI4, active compounds read low 0.985 | S. cerevisiae deletion strains, locus YNL248C, strain rpa49, active compounds read low 0.991 | S. cerevisiae deletion strains, locus YNL250W, strain rad50, active compounds read low 1.02 | S. cerevisiae deletion strains, locus YNL271C, strain bni1, active compounds read low 1.02 | S. cerevisiae deletion strains, locus YNL298W, strain CLA4, active compounds read low 1.02 | S. cerevisiae deletion strains, locus YNL307C, strain MCK1, active compounds read low 1.04 | S. cerevisiae deletion strains, locus YNL322C, strain KRE1 (second series), active compounds read low 1.02 | S. cerevisiae deletion strains, locus YNL322C, strain KRE1, active compounds read low 1 | S. cerevisiae deletion strains, locus YNR049C, strain mso1, active compounds read low 1.01 | S. cerevisiae deletion strains, locus YNR052C, strain pop2, active compounds read low 1.03 | S. cerevisiae deletion strains, locus YOL006C, strain TOP1, active compounds read low 0.995 | S. cerevisiae deletion strains, locus YOL012C, strain htz1 1.66 | S. cerevisiae deletion strains, locus YOL147C, strain pex11, active compounds read low 1.03 | S. cerevisiae deletion strains, locus YOR001W, strain rrp6, active compounds read low 0.995 | S. cerevisiae deletion strains, locus YOR061W, strain CKA2, active compounds read low 0.995 | S. cerevisiae deletion strains, locus YOR069W, strain VPS5, active compounds read low 1.01 | S. cerevisiae deletion strains, locus YOR070C, strain gyp1, active compounds read low 1 | S. cerevisiae deletion strains, locus YOR080W, strain dia2, active compounds read low 1 | S. cerevisiae deletion strains, locus YOR083W, strain WHI5, active compounds read low 0.991 | S. cerevisiae deletion strains, locus YOR106W, strain vam3, active compounds read low 0.995 | S. cerevisiae deletion strains, locus YOR136W, strain idh2, active compounds read low 1.03 | S. cerevisiae deletion strains, locus YOR144C, strain elg1, active compounds read low 1.01 | S. cerevisiae deletion strains, locus YOR184W, strain ser1, active compounds read low 1.02 | S. cerevisiae deletion strains, locus YOR265W, strain rbl2, active compounds read low 1.01 | S. cerevisiae deletion strains, locus YOR270C, strain vph1, active compounds read low 1.05 | S. cerevisiae deletion strains, locus YOR290C, strain snf2, active compounds read low 0.984 | S. cerevisiae deletion strains, locus YOR316C, strain cot1, active compounds read low 1.02 | S. cerevisiae deletion strains, locus YPL051W, strain arl3, active compounds read low 1 | S. cerevisiae deletion strains, locus YPL055C, strain LGE1, active compounds read low 0.993 | S. cerevisiae deletion strains, locus YPL078C, strain atp4, active compounds read low 1.03 | S. cerevisiae deletion strains, locus YPL106C, strain sse1, active compounds read low 1.01 | S. cerevisiae deletion strains, locus YPL240C, strain hsp82, active compounds read low 1 | S. cerevisiae deletion strains, locus YPL241C, strain CIN2, active compounds read low 1.05 | S. cerevisiae deletion strains, locus YPR119W, strain clb2, active compounds read low 1.02 | S. cerevisiae deletion strains, locus YPR141C, strain kar3, active compounds read low 1.02 | S. cerevisiae deletion strains, locus YPR163C, strain tif3, active compounds read low 1.02 | S. cerevisiae deletion strains, locus YPR167C, strain met16, active compounds read low 1.02 | S. cerevisiae deletion strains, strain wtn01, active compounds read low 1.01 | S. cerevisiae strains, strain wild type, active compounds read low 1
